# The list is not random: actives were taken first. Their share in the collection is about 6.2%.
# ATXN viability – Viability Counterscreen for Primary qHTS for Inhibitors of ATXN expression; S2 cells (HEK-293 line with an ATXN2-luciferase reporter) viability, CellTiter-Fluor protease fluorescence, 24 h; Potency, µM (series often up to 56.7 µM), usual class: cytotoxic; 400,000 compounds, 0.49% hits; note: nearly all actives have a fitted effect of over 40% in size
# HT1080-NT tox – qHTS for induction of synthetic lethality in tumor cells producing 2HG: qHTS for the HT-1080-NT fibrosarcoma cell line | Potency, µM (doses to about 46.1 µM), hits mostly cytotoxic | AID 686970, 2013 | 360,000 compounds, 1.6% hits | HT-1080-NT fibrosarcoma viability, CellTiter-Glo ATP luminescence, 48 h;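 note: NT is the 2HG producing partner of a matched IDH1 knockdown line; nearly all actives have a fitted effect of over 55% in size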
#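 Viability by CellTiter-Glo luminescence after 48 h compound exposure at 37C of HT-1080-NT cells (750/well, RPMI, 5% FBS). % activity scaled between DMSO wells and medium-only wells, then curve-fitted and categorized by curve class.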
# KB-3-1 tox – qHTS assay for MDR1-selective chemotherapeutics: Primary screen using the parental adenocarcinoma cell KB-3-1; KB-3-1 viability, CellTiter-Glo ATP luminescence, 72 h; Potency, µM (doses to about 46.1 µM), actives largely listed as cytotoxic; 400,000 compounds, 1.4% hits; note: nearly all actives have a fitted effect of over 60% in size
#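 Viability of parental KB-3-1 cells, measured by CellTiter-Glo luminescence, followed a 72 h incubation at 37 °C with pinned compounds in phenol-red-free DMEM containing 10% FBS.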
# KB-V1 cytotox – qHTS assay for MDR1-selective chemotherapeutics: Primary screen using the drug-selected MDR subline cells KB-V1 | KB-V1 MDR cells viability, CellTiter-Glo, 72 h | Potency, µM (series often up to 46.1 µM), actives largely listed as cytotoxic | 400,000 compounds, 3.4% hits | AID 1347076, 2019; note: nearly all actives have a fitted effect of over 60% in size
#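 Cytotoxicity via CellTiter-Glo luminescence after 72 h compound exposure at 37 degrees C. Cells: drug-selected KB-V1 line, DMEM phenol-red free plus 10% FBS. Compounds tested at multiple concentrations; normalized data fitted to concentration-effect curves.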
# HT1080 IDH1KD tx – qHTS for induction of synthetic lethality in tumor cells producing 2HG: qHTS for the HT-1080-IDH1KD cell line; HT-1080 IDH1 knockdown viability, ATP luminescence, 48 h; Potency, µM (highest dose often 46.1 µM), usual class: cytotoxic; 360,000 compounds, 2% hits; AID 686971, 2013
#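 Cytotoxicity counter-line: IDH1KD HT-1080, 48 h, CellTiter-Glo. Curves classed by r2, magnitude and activity.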
# ATXN2 expr inh – Primary qHTS for Inhibitors of ATXN expression | HEK-293 ATXN2-luciferase reporter, luminescence, 24 h | Potency, µM (highest dose often 57 µM), usual class: inhibitors | 360,000 compounds, 0.72% hits | AID 1745845, 2022; note: nearly all actives have a fitted effect of over 55% in size
#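 qHTS (up to 57 uM final) was run with 24 h compound exposure of reporter cells at 37 °C. Each well was multiplexed: SteadyGlo luminescence measured ATXN2-luciferase expression after a fluorogenic Gly-Phe-AFC viability readout (25 uM final).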
# Numbers stand for hits; i = inactive; ? = inconclusive; nt = no result given; [ ] = another dose, or the depositor's remark. Calls come from the whole dose curve; as a rule, active = well fitted curve in the direction sought with a large enough effect; inconclusive = small, poorly fitted or top-dose-only effect, or another doubt; inactive = no such curve, though single readings can be large; an effect the other way counts as inactive or inconclusive.
SMILES,ATXN viability,HT1080-NT tox,KB-3-1 tox,KB-V1 cytotox,HT1080 IDH1KD tx,ATXN2 expr inh
COc1ccccc1CCn1cnc(C)c1CC(C)C,?,?,?,i,?,i
c1ccc(COc2ccccc2CNC23CC4CC(CC(C4)C2)C3)cc1,nt,13µM,?,?,16µM,16µM
Cc1ccc(-n2nnnc2SCC(=O)Nc2cccnc2Cl)cc1,i,i,i,i,i,i
Cc1ccc(S(=O)(=O)N2CCOCC2)cc1NC(=O)CN1CCC(Cc2ccccc2)CC1,i,i,21µM,i,i,?
Cc1cc(C)c2cc3c(N)c(C(=O)N4CCc5ccccc5C4)sc3nc2c1,nt,i,i,i,i,i
O=C(c1ccc(CS(=O)(=O)c2cccc(C(F)(F)F)c2)o1)N1CCN(c2ccccn2)CC1,i,i,i,18µM,i,i
COc1ccc(CCNC(=O)/C=C/c2ccc3ccccc3n2)cc1OC,?,?,?,18µM,23µM,i
CC1CC(C)CN(C(=O)Cn2c(-c3nonc3N)nc3ccccc32)C1 (stereo not drawn),i,i,i,i,i,i
CC(C)C1N=C2c3ccccc3N=C(SCC(=O)NCc3ccc(Cl)cc3)N2C1=O (stereo not drawn),i,nt,i,i,nt,i
COc1ccc(CNC(=O)C2CCCN2c2nc(C)c3ccccc3n2)cc1 (stereo not drawn),i,nt,nt,nt,nt,nt
CC(C)c1ccc(C2C3=C(CC(C)(C)CC3=O)NC3=C2C(=O)c2ccccc23)cc1 (stereo not drawn),14.1µM,?,?,?,?,?
O=Cc1ccc2noc(-c3ccc(Cl)cc3)c2c1,i,i,?,23.1µM,i,i
COc1ccc(NC(=O)COc2ccc(N(C)S(=O)(=O)c3ccc(Cl)cc3)cc2)cc1OC,?,i,21µM,0.92µM,i,?
NC(=O)c1ccc(-c2nc(-c3ccc4c(c3)OCCO4)c(-c3ccccn3)[nH]2)cc1,nt,nt,nt,nt,nt,i
CCCC(=O)NC(c1ccccc1Cl)c1ccc2cccnc2c1O (stereo not drawn),i,?,?,?,?,3.2µM
Cc1nonc1CN(C)C(=O)C1CC12CCN(C(=O)/C=C/c1cccc(Cl)c1)CC2 (stereo not drawn),i,nt,nt,nt,nt,nt
O=[N+]([O-])c1nc2ccccc2[nH]1,i,i,?,18µM,i,i
COc1ccc(C(NC(=O)CC(C)C)c2c(O)ccc3ccccc23)cc1 (stereo not drawn),i,?,?,i,?,nt
Cc1ccc(F)c(CNC(=O)C2(C)CCCN2C(=O)C(C)C)c1F (stereo not drawn),i,i,i,i,i,i
CCN(c1ccccc1)c1nnc(NC(=O)Nc2ccc(C)cc2)s1,nt,nt,i,i,nt,nt
OCc1cnc(SCc2cccc(F)c2)n1Cc1ccc(F)cc1,i,nt,i,i,nt,i
COc1cc(OC)c(N(C)S(=O)(=O)c2cccc(C(=O)NC3=NCCS3)c2)cc1Cl,i,?,?,?,16.4µM,?
Cc1cc(C)n(-c2nc(NCCCN(C)C)c3c4c(sc3n2)COC(C)(C)C4)n1,i,i,i,i,i,i
COc1cc(/C=N/NC(=O)c2cncc(Br)c2)cc([N+](=O)[O-])c1O,?,16µM,?,?,i,?
COc1cc2nc(C3CCC3)n(NC(=O)COc3ccccc3)c(=O)c2cc1OC,i,7.1µM,i,?,i,i
SMILES,ATXN viability,HT1080-NT tox,KB-3-1 tox,KB-V1 cytotox,HT1080 IDH1KD tx,ATXN2 expr inh
CCCc1cc(=O)oc2cc(C)c3c(C(C)(C)C)coc3c12,i,nt,i,?,nt,i
O=C(CSCc1c(Cl)cccc1Cl)Nc1ccc2c(c1)OCCO2,i,i,?,10.3µM,i,i
Cc1ccc(NC(=O)CSc2nc3ccccc3c3nc(CCc4c(C)n[nH]c4C)nn23)cc1F,?,i,i,i,7.94µM,i
CCn1c(SCc2ccccc2F)nc(=O)c2c(C(=O)OC)cc(C3CC3)nc21,nt,nt,i,i,nt,nt
CC(=O)c1ccc(NC(=O)C2CCN(c3nnc(C)c4c(C)n(-c5ccccc5)nc34)CC2)cc1,nt,nt,i,i,nt,nt
CC(C)Oc1ccc2ccccc2c1CNC[C@H]1O[C@@H](n2ccc(=O)[nH]c2=O)[C@H](O)[C@@H]1O,i,i,i,i,i,i
O=C(CSCc1cccc(F)c1)N1CCN(c2ccccc2)CC1,i,i,i,21µM,i,i
c1ccc(N2CCN(c3nc4cc5c(cc4s3)OCCO5)CC2)cc1,i,i,?,2.6µM,i,i
Cc1cc(C(=O)CSc2nnc(-c3cccs3)n2Cc2ccccc2)c(C)n1C,i,i,i,i,i,i
CSc1ccc(CN(C)C(=O)COc2ccc(C(=O)c3ccccc3)cc2)cc1,i,?,20.6µM,9.2µM,11.6µM,i
N=c1c2c(-c3ccccc3)c(-c3ccccc3)n(Cc3ccco3)c2ncn1CCCN1CCOCC1,i,?,21µM,21µM,13µM,i
Cc1ccn2c(NC3CCCCC3)c(-c3ccc(SC4CCCCC4)cc3)nc2c1,i,i,?,18µM,i,i
COc1ccc2c(c1)/C(=C/c1cc(OC)c(OC)c(OC)c1)C(=O)N2,?,5.8µM,2.31µM,?,5.8µM,i
Cc1ccc(C)c(N2CCN(C(=O)c3cc(C)nc4c3c(C)nn4-c3cccc(F)c3)CC2)c1,i,nt,i,i,nt,i
O=C(O)CCC(=O)Nc1sc2c(c1C(=O)Nc1ccccc1)CCCCC2,i,20.6µM,?,i,?,i
CCCCOCCCNc1ncnc2c1[nH]c1ccccc12,i,13µM,2.6µM,1.6µM,18µM,?
O=C(Nc1cc(N2CCOCC2)ncn1)c1ccc(F)cc1,i,i,16µM,i,i,?
CC(=O)N1CCCc2cc(S(=O)(=O)N3CCC(C(=O)NC4CCC(C)CC4)CC3)ccc21 (stereo not drawn),i,nt,i,i,nt,i

# Screening data from PubChem BioAssay.
